Data reported in PubChem BioAssay AID624483 (NMMLSC, 2012).
About 11,000 (3.1%) of roughly 360,000 compounds were called active. About 2% were inconclusive and are not listed. No stated cut-off is given here; in the data, active means fluorescence intensity above about 16000; inconclusive means no clear call, values can overlap the other calls; inactive means below that. The list comes from a sample in which actives are over-represented; it also holds similar structures and randomly drawn compounds.

Test: compound fluorescence in toxin protease inhibitor counterscreen, primary screen, artefact control for toxin protease inhibitor project, biochemical, multiplex microsphere, HTS (AID 624483)
Conditions: compound autofluorescence counterscreen, microsphere flow cytometry; active compounds read high

SMILES	fluorescence intensity
COc1ccc(OC)c(NC(=S)N2CCc3ccccc3C2)c1	2080 (inactive)
O=C(NNS(=O)(=O)c1ccc(Cl)cc1)C1CCN(Cc2ccccc2)CC1	9590 (inactive)
CN1CCN(c2ccc([N+](=O)[O-])c(Sc3nc4ccccc4[nH]3)c2)CC1	16500 (active)
Cc1cc(C(=O)Nc2nnc(C3CC3)s2)c(C)s1	5450 (inactive)
COc1ccc(OC)c(C(=O)c2ccc(C(=O)O)cc2)c1	16800 (active)
CCOC(=O)N1CCC(NC(=O)C(C)n2c3ccccc3c3cnn(C)c(=O)c32)CC1 (stereo not given)	3150 (inactive)
COc1ccc(CN2CCN(Cc3ccc(OC)c(OC)c3OC)CC2)cc1	3740 (inactive)
Cc1ccccc1NC(=O)CSc1ccc2nnc(-c3ccccn3)n2n1	6840 (inactive)
CC1CCc2c(sc3nc4n(c(=O)c23)CCS4)C1 (stereo not given)	8310 (inactive)
COc1ccc(/C=C/C(=O)Nc2c(C)nn(C)c2C)cc1COc1ccc(Br)cc1	8730 (inactive)
COc1ccc(CNC(=O)C2CCCC2)cc1	5540 (inactive)
CN(C)/C=C(\C#N)C(=O)c1cccnc1Oc1cccc(F)c1	15200 (inactive)
CC1C(=O)N(Cc2cn(Cc3ccco3)nn2)CCS(=O)(=O)N1Cc1ccc(-c2cccc(CO)c2)cc1 (stereo not given)	3680 (inactive)
COCCn1c(CN(Cc2ccccc2)Cc2ccccc2)nc2c1c(=O)n(C)c(=O)n2C	5270 (inactive)
CC(c1ccccn1)N(C)C(=O)c1ccc2nc(Cc3cccc(Cl)c3)oc2c1 (stereo not given)	5500 (inactive)
CCCNC(=O)c1cc(C2CCCCN2C(=O)OC)on1 (stereo not given)	3000 (inactive)
COc1ccc2c(Cl)c(-c3nnco3)sc2c1	3460 (inactive)
CCc1cc(=O)oc2cc(C)cc(OC(C)C(=O)O)c12 (stereo not given)	22000 (active)
CCc1ccc(Nc2n[n+](-c3ccccc3)c(-c3cccc(Cl)c3Cl)s2)cc1	4300 (inactive)
CC(Oc1ccc(F)cc1F)C(=O)/C=C/N(C)C (stereo not given)	24200 (active)
Cc1ccc(S(=O)(=O)N(CC(=O)N2CCc3ccccc3C2)c2cccc(Cl)c2)cc1	2460 (inactive)
Cc1ccccc1N1C(=O)C2ON(c3ccccc3)C(c3ccncc3)C2C1=O (stereo not given)	23600 (active)
CC(=O)NS(=O)(=O)c1ccccc1	6630 (inactive)
COc1ccc2oc(=O)cc(CN3CCOCC3)c2c1	4180 (inactive)

SMILES	fluorescence intensity
O=c1c2ccccc2oc2nc3n(c(=O)c12)CCCS3	10300 (inactive)
Cc1ccc(/C=N/NC(=O)Cn2ccc(C(F)(F)F)n2)o1	2150 (inactive)
COC(=O)c1sc(=S)n(-c2ccccc2)c1N	20900 (active)
COc1ccccc1CCNC(=O)c1c(C)nn(CC(C)C)c1Cl	4680 (inactive)
COc1cccc(C(=O)Nc2cc3c(cc2Br)OCCCO3)c1	7110 (inactive)
OCCc1ccc(NCCc2ccco2)cc1	6000 (inactive)
Cc1ccc(S(=O)(=O)N2CCN(C)CC2)cc1	4010 (inactive)
COC(C[C@@H](O)[C@H](C)[C@H](O)COCc1ccccc1)OC	4260 (inactive)
O=c1c2ccccc2nc(CBr)n1-c1ccc(Cl)cc1	3850 (inactive)
CCOC(=O)C1=CC[C@@H](c2ccccc2)N(S(=O)(=O)c2ccc(C)cc2)[C@H]1c1ccc(CC)cc1	5350 (inactive)
OCCNc1nc(Nc2ccc(Cl)c(Cl)c2)nc2ccccc12	3890 (inactive)
Cc1ccc(CCNC(=O)C2CCN(S(=O)(=O)N3CCCC3)CC2)cc1	9470 (inactive)
CC(=O)Nc1ccc(NC(=O)c2ccc3c(c2)C(=O)N(c2ccccc2C)C3=O)cc1	3300 (inactive)
CC(=NC1CCN(Cc2ccccc2)CC1)c1c(O)n(C)c(=O)n(C)c1=O	22500 (active)
CC(=O)C1=CCC(c2ccccc2)N(S(=O)(=O)c2ccc(C)cc2)C1 (stereo not given)	4360 (inactive)
C=C(C)CNC(=S)/N=c1\scc(C)n1CC	8000 (inactive)
Cc1ccc(-c2csc3nnc(SCC(=O)NCc4ccco4)n23)cc1	16800 (active)
CC(C)c1cc(C(N)=O)c(NC(=O)c2cccc(COc3ccc(Br)cc3)c2)s1	22100 (active)
CC(C)c1ccc(NC(=O)NC2CCCCC2)cc1	10400 (inactive)
CC(=O)N1CCC(N(C(=O)Nc2ccc(Cl)cc2)C(C)C)CC1	4610 (inactive)
CCCc1[nH]nc2c1C(c1ccc(Br)s1)C(C#N)=C(N)O2 (stereo not given)	2790 (inactive)
COc1ccc(-n2nnnc2SCc2nc(N)nc(N3CCOCC3)n2)cc1	2520 (inactive)
O=C(Nc1ccc2c(c1)nc1n2CCCCC1)c1cc(S(=O)(=O)N2CCOCC2)ccc1Cl	2940 (inactive)
Cc1ccc(NS(=O)(=O)c2ccc(-c3coc(C)n3)cc2)c(C)c1	5350 (inactive)

SMILES	fluorescence intensity
Cc1cccc(NC(=O)c2ccc3nsnc3c2)c1C	2560 (inactive)
C=CCSc1nc(Cc2ccc(Cl)cc2)nc2ccccc12	23600 (active)
Cc1ccc(S(=O)(=O)N2CCCCC2)cc1NC(=O)CCNC(=O)c1ccccc1Cl	3400 (inactive)
COc1ccc(NC(=O)NCCN2CCN(c3ccc(C)cc3)CC2)c(Cl)c1	3770 (inactive)
Cc1ccc(NC(=O)c2ccc(S(=O)(=O)NCC3CCCO3)cc2)cc1C (stereo not given)	4660 (inactive)
Cc1cc(C)c(S(=O)(=O)NN=C2c3ccccc3[C@H]3Cc4csc[n+]4[C@@H]23)c(C)c1	5040 (inactive)
CCc1nc2c(OCc3cccc(OC)c3)cccn2c1N(C)C(=O)C(C)C	4100 (inactive)
Cn1c(=O)c2c(nc(N3CCCCCC3)n2CC(O)COc2ccc(Cl)cc2)n(C)c1=O (stereo not given)	21800 (active)
CN(Cc1ccccc1)C(=O)C(=O)c1cn(CC(=O)N2CCCC2)c2ccccc12	5870 (inactive)
Oc1cccc2cc(-c3ccncc3)cnc12	2990 (inactive)
Cc1ccc(CSc2nnc(-c3cnccn3)n2C)cc1	4420 (inactive)
CCc1nc2ccc(C(=O)N(C)Cc3ccco3)cn2c1N(C)C(=O)Cc1ccccc1	3670 (inactive)
Cc1cc(Br)ccc1NC(=O)CCCOc1cc(=O)n(C)c2ccccc12	3350 (inactive)
O=C(NCCCn1ccnc1)c1cc(-c2ccccc2)on1	3190 (inactive)
CC1(C(=O)Nc2ccc3c(c2)OCCO3)CCN1C(=O)Cc1cc(F)ccc1F (stereo not given)	3870 (inactive)
CCCNC(=O)c1cc(C2CCCCN2S(=O)(=O)c2cn(C)cn2)on1 (stereo not given)	3300 (inactive)
COC(=O)C1=C(N)Oc2c(oc(CO)cc2=O)C1c1c(F)cccc1Cl (stereo not given)	3610 (inactive)
Cc1ccc(S(=O)(=O)NCC(=O)N(CC(=O)NC2CCCCC2)Cc2ccco2)cc1	3490 (inactive)
COc1ccc(CN(Cc2ccco2)S(=O)(=O)c2ccc(S(=O)(=O)N3CCCC3)cc2)cc1	23600 (active)
O=C(CC(c1ccccc1)c1ccccc1)NCC(O)c1ccc([N+](=O)[O-])cc1 (stereo not given)	3190 (inactive)
O=C(c1ccc(F)cc1)N1CCCC(c2nc(-c3cccs3)no2)C1 (stereo not given)	4320 (inactive)
CCC1=C(C(=O)OC)C(c2cc(OC)ccc2OC)C(C#N)=C(N)O1 (stereo not given)	21500 (active)
COc1ccc(-c2cc3nc(NCCOc4ccccc4)ccn3n2)cc1	4480 (inactive)
Cc1ccc2sc(N(CCN(C)C)C(=O)/C=C/c3cccs3)nc2c1C	4390 (inactive)

SMILES	fluorescence intensity
CCC1(C)N(O)C(C)(C)C(c2ccc(OC)cc2)=[N+]1[O-] (stereo not given)	5620 (inactive)
CC(=O)Nc1ccc(SCC(=O)Nc2ccccc2Oc2ccccc2)cc1	2020 (inactive)
Cc1sc2nc(CC(N)=O)[nH]c(=O)c2c1-c1ccccc1	2450 (inactive)
C=CCn1c(SCC(=O)c2ccc(Br)cc2)nnc1C(C)NC(=O)Cc1ccc(OC)cc1 (stereo not given)	23200 (active)
COc1cc(C(=O)NCc2ccc3c(c2)cc(C)n3C)cc(OC)c1OC	3720 (inactive)
O=C1NC[C@H](Cc2ccc(O)cc2)N(C[C@H]2CCCN2C[C@H](Cc2ccccc2)N2C[C@H](Cc3ccccc3)N(CCc3ccccc3)C(=O)C2=O)C1=O	5960 (inactive)
CC1(Oc2ccc(Cl)cc2)CCN(Cc2csc3ccccc23)C1 (stereo not given)	3910 (inactive)
CC1=NNC(=O)C1CC(=O)N/N=C/c1ccncc1 (stereo not given)	4920 (inactive)
CC1(C)CC(=O)C=C(c2ccccc2CO)C1=O	3370 (inactive)
CC(=O)c1ccc(S(=O)(=O)N2CCN(c3nc4c(C)c(C)ccc4cc3C#N)CC2)cc1	13000 (inactive)
Nc1ccc(SCCN2C(=O)c3ccccc3C2=O)cc1	19900 (active)
O=C(NCc1ccccc1)C1C(=O)N(Cc2ccccc2)C(=O)C1C1(O)CCCC1 (stereo not given)	8420 (inactive)
N#C/C(=C\c1cccnc1)C(=O)Nc1ccc(SC(F)F)cc1	3830 (inactive)
O=C(Nc1cccc(C(=O)N2CCCC2)c1)c1ccccc1	23500 (active)
COc1ccc(CC(N)c2csc(NC(=O)Cc3ccccc3)n2)cc1 (stereo not given)	3080 (inactive)
CCS(=O)(=O)C1=NSC2=NC(=O)/C(=C\c3ccc(OS(=O)(=O)c4ccccc4)cc3)C(=N)N21	4230 (inactive)
COC(=O)c1ccc(S(=O)(=O)N(CCO)Cc2ccccc2)n1C	5690 (inactive)
C=C(C)Cn1c(N2CCCC2)nc2c1c(=O)[nH]c(=O)n2C	5030 (inactive)
Cc1cc(NC(=O)[C@H](C)NC(=O)c2ccco2)ccc1Br	3700 (inactive)
O=S1(=O)CC(N2CCN(CCO)CC2)CN1Cc1cn(Cc2cccc(Cl)c2)nn1 (stereo not given)	5760 (inactive)
CNC(=S)NNC(=O)c1cccn(Cc2ccccc2)c1=O	4620 (inactive)
CCOC(=O)C1CCCCN1Cc1ccc(OC)c(OC)c1OC (stereo not given)	21900 (active)
O=C(Cc1cccs1)N1CCCC(c2nc(-c3ccc(S(=O)(=O)N4CCCC4)cc3)no2)C1 (stereo not given)	16600 (active)
